TexasRed fluor – Texas Red fluorescence interference in TRb-SRC2 counter-screen; TRb/SRC2 Texas Red total fluorescence interference; hit rate 0.29% among 280,000; Potency, µM (series often up to 106 µM); AID 1479; active means well fitted curve in either direction with a large enough effect; inconclusive means small, poorly fitted or top-dose-only effect
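Human TRβ ligand-binding domain (0.6 uM) and Texas Red SRC2 peptide (20 nM) in Tris buffer with 1 uM T3 and 5% DMSO were incubated with pinned compound for 5 hr at ambient temperature. Total fluorescence was computed as S + 2P (555/632 nm).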
Tau FP inhib – tau fibrillization inhibition (FP). hit rate 0.39% among 280,000. Potency, µM (top dose mostly 57.7 µM), actives largely listed as inhibitors. P10636. K18 P301L tau heparin fibrillization, Alexa594 FP, 6 h. AID 1468; further: nearly all actives have a fitted effect of over 55% in size
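Read-out: fluorescence polarization of Alexa 594-labeled tau (0.24 uM), 555 nm excitation, 632 nm emission. Mixtures held 15 uM unlabeled K18 P301L, compound and 20 uM heparin, pH 7 acetate buffer, incubated 6 hr at 37 C.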
TRb-SRC2 inh – inhibitors of human thyroid hormone receptor beta-SRC2 interaction; hit rate 0.065% among 280,000; P10828; Potency, µM (doses to about 106 µM), actives largely listed as inhibitors; AID 1469; TRbeta-SRC2 peptide binding, fluorescence polarization; receptor liganded with 1 µM T3; further: nearly all actives have a fitted effect of over 50% in size
Target sequence (P10828 whole entry, looked up): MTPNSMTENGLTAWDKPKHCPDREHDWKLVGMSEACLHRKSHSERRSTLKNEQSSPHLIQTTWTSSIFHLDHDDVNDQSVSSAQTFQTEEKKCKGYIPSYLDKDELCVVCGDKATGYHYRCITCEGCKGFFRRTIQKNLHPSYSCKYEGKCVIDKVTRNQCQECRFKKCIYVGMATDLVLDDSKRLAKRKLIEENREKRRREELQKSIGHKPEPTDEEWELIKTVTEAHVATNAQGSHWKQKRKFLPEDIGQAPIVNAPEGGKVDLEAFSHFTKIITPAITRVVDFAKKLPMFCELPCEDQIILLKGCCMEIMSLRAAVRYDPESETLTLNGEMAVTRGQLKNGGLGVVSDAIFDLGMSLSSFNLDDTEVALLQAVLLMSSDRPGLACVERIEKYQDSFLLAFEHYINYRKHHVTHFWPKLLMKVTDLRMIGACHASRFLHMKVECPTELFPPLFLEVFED
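Fluorescence polarization of 20 nM Texas Red SRC2 peptide with 0.6 uM human TRb ligand-binding domain, in Tris buffer with 1uM T3 and 5% DMSO. Incubated 5 hr ambient; normalized to unbound and bound controls.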
Tau fluor cs – counter-screen for tau fibril formation inhibitors. tau K18 P301L Alexa594 fluorescence, heparin fibrillization. Potency, µM (series often up to 57.7 µM). hit rate 0.93% among 280,000; further: nearly all actives have a fitted effect of over 55% in size
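Human K18 P301L tau (15 uM unlabeled plus 0.24 uM Alexa 594-labeled, final) in 100 mM sodium acetate pH 7 was mixed with compound and 20 uM heparin and incubated 6 hr at 37 C.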
Tau ThT inhib – inhibitors of human tau fibril formation, thioflavin T binding; recombinant tau K18 P301L, heparin-induced fibrillization, ThT fluorescence; hit rate 2.1% among 270,000; Potency, µM (doses to about 57.4 µM), most hits filed as inhibitors; further: nearly all actives have a fitted effect of over 55% in size
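Using a mix of unlabeled (15 uM) and Alexa 594-labeled (0.24 uM) tau K18 P301L, heparin-triggered fibrillization over 6 hr at 37 C was scored by ThT fluorescence.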
Each line names hits and unclear results; the compound was inactive in the other large screens; ! = repeats disagree; [ ] = another dose, or the depositor's remark. Shown are actives, neighbours in structure and some others; about 3% of the full set was active somewhere. Unless noted, the call rests on the fitted dose curve; in most records, active means well fitted curve in the direction sought with a large enough effect; inconclusive means small, poorly fitted or top-dose-only effect, or another doubt; inactive means no such curve, though single readings can be large; an effect the other way counts as inactive or inconclusive.

Cc1c(N=Nc2c(O)[nH]c(=S)[nH]c2=O)c(=O)n(-c2ccccc2)n1C	Tau FP inhib inconclusive, Tau ThT inhib inconclusive
CN1C(=O)/C(=C/c2cccn2-c2ccc3ccccc3c2)C(=O)NC1=S	Tau FP inhib 31.6µM, Tau fluor cs 17.8µM[quencher], Tau ThT inhib 15.8µM
O=c1[nH]c(=S)[nH]c(O)c1N=Nc1ccc(SC(F)F)cc1	Tau ThT inhib 3.55µM
C/C(=N\NC(=O)c1ccccc1)c1c(O)n(Cc2ccccc2)c(=O)[nH]c1=O	Tau fluor cs inconclusive (no result: Tau ThT inhib)
CC(=O)Nc1c2sscc-2n(C)c1=O	Tau FP inhib inconclusive, Tau ThT inhib 15.8µM
O=C(O)c1ccccc1-c1c2cc(Br)c(=O)cc-2oc2[c]([Hg])c(O)c(Br)cc12	TexasRed fluor 44.7µM[fluorescent], Tau FP inhib inconclusive, TRb-SRC2 inh 20µM!, Tau fluor cs inconclusive, Tau ThT inhib inconclusive
CC(C)CCCC1(C)C=Cc2c(O)c3c(c(CCC(C)C)c2O1)OC12C(CC4CC1C(C)(C)OC2(CCC(C)C(=O)O)C4O)C3=O (stereo unspecified)	Tau ThT inhib inconclusive
Cc1cc(C)cc(N2C(=O)NC(=O)/C(=C\c3cccn3-c3ccc(Cl)cc3)C2=O)c1	none
N=C1c2ccccc2CN1NC(=O)c1ccc(F)cc1	none
O=c1[nH]c(=S)[nH]c(O)c1N=Nc1ccc(S(=O)(=O)N2CCc3ccccc32)cc1	Tau fluor cs inconclusive, Tau ThT inhib 5.01µM
C[C@H]1[C@H](c2ccc(Cl)cc2)SC(=O)N1C(=O)NC1CCCCC1	none (no result: Tau FP inhib, Tau fluor cs, Tau ThT inhib)
CC1(C)C(C(=O)OC(C#N)c2cccc(Oc3ccccc3)c2)C1(C)C (stereo unspecified)	none (no result: Tau FP inhib, Tau fluor cs, Tau ThT inhib)
O=[N+]([O-])Nc1nccn1Cc1ccc(Cl)nc1	none (no result: Tau FP inhib, Tau fluor cs, Tau ThT inhib)
C/C(=N\Nc1cccc2ccccc12)c1c(O)n(Cc2ccccc2)c(=O)[nH]c1=O	Tau FP inhib inconclusive, Tau fluor cs inconclusive, Tau ThT inhib 17.8µM
CC(C)c1ccc(N=Nc2c(O)[nH]c(=O)[nH]c2=O)cc1	none (no result: Tau ThT inhib)
CCCOP(=O)(OCCC)C(NC(=O)c1cc(OC)c(OC)c(OC)c1)c1ccccc1 (stereo unspecified)	none
O=C(N/N=C/c1c(O)n(Cc2ccccc2)c(=O)[nH]c1=O)c1ccccc1O	Tau FP inhib inconclusive
N#CC(CCc1ccc(Cl)cc1)(Cn1cncn1)c1ccccc1 (stereo unspecified)	none (no result: Tau FP inhib, Tau fluor cs, Tau ThT inhib)
S=C(S)N1CCCC1	Tau FP inhib inconclusive, Tau ThT inhib 31.6µM
COc1ccc(Cn2c(O)c(/C=N/NC(=O)c3ccccc3O)c(=O)[nH]c2=O)cc1	TexasRed fluor inconclusive, Tau fluor cs inconclusive, Tau ThT inhib 22.4µM
CC(C)=CCCC1(C)C=Cc2c(O)c3c(c(CC=C(C)C)c2O1)OC12C(=CC4CC1C(C)(C)OC2(C/C=C(/C)C(=O)O)C4O)C3=O (stereo unspecified)	Tau FP inhib inconclusive, Tau ThT inhib 17.8µM
CCOP(=S)(OCC)SCC(=O)NC(C)C	none (no result: Tau FP inhib, Tau fluor cs, Tau ThT inhib)
S=c1[nH]c2ccccc2[nH]1	Tau FP inhib inconclusive
CC(c1ccc(O)cc1)(c1ccc(O)cc1)c1ccc(O)cc1	none (no result: Tau FP inhib, Tau fluor cs, Tau ThT inhib)
Nc1cc(Cl)c2nonc2c1[N+](=O)[O-]	Tau fluor cs inconclusive, Tau ThT inhib 11.2µM
CC(C)(c1ccccc1)c1cc(-n2nc3ccccc3n2)c(O)c(C(C)(C)c2ccccc2)c1	none (no result: Tau FP inhib, Tau fluor cs, Tau ThT inhib)
O=C(NCCSc1c(-c2ccc(F)cc2)[nH]c2ccccc12)c1ccc(S(=O)(=O)N2CCOCC2)cc1	Tau fluor cs 4.47µM[quencher]
COc1cc(C(=O)NCCSc2c(-c3ccccc3)[nH]c3ccccc23)cc(OC)c1OC	Tau fluor cs 8.91µM[quencher]
O=[N+]([O-])c1c(Cl)c(Cl)c(Cl)c(Cl)c1Cl	none (no result: Tau FP inhib, Tau fluor cs, Tau ThT inhib)
CC(C)=CCCC1(C)C=Cc2c(O)c3c(c(CC=C(C)C)c2O1)OC12C(=CC4CC1C(C)(C)OC2(C/C=C(/C)C(=O)O)C4=O)C3=O (stereo unspecified)	Tau FP inhib inconclusive, Tau ThT inhib 22.4µM
O=C1NC(=S)NC(=O)C1=Cc1cccn1-c1ccc(O)cc1	Tau fluor cs inconclusive, Tau ThT inhib 25.1µM
S=c1[nH]c2cc(Br)cnc2[nH]1	Tau FP inhib inconclusive, Tau ThT inhib 31.6µM
Nc1c(C(=O)Nc2ccc(Cl)c(C(F)(F)F)c2)sc2nc3c(cc12)N1CCC3CC1	Tau FP inhib inconclusive, Tau fluor cs 5.01µM[quencher], Tau ThT inhib inconclusive

From PubChem
